Compound activity as filed in PubChem.
The list is not random: actives were taken first. Their share in the collection is about 4.1%.
DAX1 inh-1 = DAX1 (NR0B1) inhibition, primary screen | HEK293T StAR-luciferase reporter, SF-1/DAX-1 repression relief | inhibition, % at 6.8 µM | actives 1.1% (n = 370,000);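 active = inhibition above the mean over all tested compounds plus 3 SD, cut at about 3.6% in these data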;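 note: 0% = DAX-1 cells with DMSO and 100% = cells lacking DAX-1 with DMSO; higher inhibition means more luminescence from relief of DAX-1 repression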
DAX1 inh-2 = inhibits human nuclear receptor DAX1. P51843. HEK293 Gal4-DAX1 luciferase reporter, luminescence. inhibition, % at 6.75 µM. actives 0.99% (n = 340,000);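 active = inhibition above the mean over all tested compounds plus 3 SD, cut at about 4.2% in these data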;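 note: 0% = DAX1-transfected cells with DMSO and 100% = empty-vector control cells with DMSO; inhibition shows as a rise in luminescence from relieved DAX1 repression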
Target sequence (P51843 207-470 limits assumed): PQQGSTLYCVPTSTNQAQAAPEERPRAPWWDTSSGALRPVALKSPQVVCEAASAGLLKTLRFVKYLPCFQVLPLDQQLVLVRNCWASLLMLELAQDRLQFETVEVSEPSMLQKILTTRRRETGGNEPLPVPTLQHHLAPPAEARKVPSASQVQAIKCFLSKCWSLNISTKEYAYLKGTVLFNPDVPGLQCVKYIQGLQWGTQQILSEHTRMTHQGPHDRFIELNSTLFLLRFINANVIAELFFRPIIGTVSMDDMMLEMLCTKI
hcDAF-12 act = activates DAF-12 receptor from parasite H. contortus; HEK293 hcDAF-12 lit1-tk-luc reporter, luminescence; 0% DMSO, 100% Δ7-dafachronic acid; activation, % at 6.8 µM; actives 1.4% (n = 370,000);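 active = activation above the mean of all tested compounds plus 3 SD, cut at about 5.5% in these data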;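 note: 100% = response to 3 µM Δ7-dafachronic acid high control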
ssDAF-12 act = activates DAF-12 receptor from parasite S. stercoralis; actives 1% (n = 370,000); activation, % at 6.8 µM; HEK293 ssDAF-12/GRIP1 lit1-tk-luc reporter, luminescence; % of 3 µM dafachronic acid response; AID 652126;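 active = activation above the mean over all tested compounds plus 3 SD, cut at about 0.9% in these data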;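 note: 0% = DMSO-only wells and 100% = 3 µM delta7-dafachronic acid wells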
hgDAF-12 ag = hgDAF-12 agonism, primary luciferase screen | HEK293 GAL4-hgDAF12 UAS-luciferase reporter, agonist luminescence; normalized to butyrate control | activation, % at 6.8 µM | AID 687014 | actives 1.8% (n = 370,000);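 active = activation above a cutoff set at the mean of all screened compounds plus 3 SD, cut at about 10% in these data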;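 note: 0% = DMSO wells and 100% = sodium butyrate wells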
DAX1 conf = confirmation of human DAX1 (NR0B1) inhibitors | shares compounds with DAX1 inh-1 | actives 87% (n = 2,400) | HEK293T StAR-promoter luciferase reporter, SF-1/DAX-1 repression | AID 652134 | inhibition, % at 6.8 µM;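 active = inhibition above the average of every tested compound plus 3 SD, cut at about 3.8% in these data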;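 note: 0% = DAX-1 cells with DMSO and 100% = no DAX-1 control cells with DMSO; active compounds raise luminescence by relieving repression of the StAR reporter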
SF1 mutant ctr = counter-screen for DAX1 inhibitors: nonselective inhibitors with SF-1 AF2 mutant. shares compounds with DAX1 inh-1. HEK293 StAR-luciferase, luminescence. inhibition, % at 6.8 µM. actives 78% (n = 2,400). AID 652136;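 active = inhibition above the mean of all tested compounds plus 3 SD, cut at about 3% in these data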;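 note: 0% = DAX-1 transfected cells with DMSO and 100% = cells without DAX-1 with DMSO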
Numbers without * were called inactive.

`COc1ccc(C(=O)NCCS(=O)(=O)NCCc2ccccc2)cc1` gave DAX1 inh-1 4.8*, DAX1 inh-2 0, hcDAF-12 act 2, ssDAF-12 act 0, hgDAF-12 ag 6, DAX1 conf 3.8* and SF1 mutant ctr 2.
Screening CCOc1ccccc1NC(=O)NNC(=O)CCn1nc(C)c([N+](=O)[O-])c1C returned DAX1 inh-1 1, hcDAF-12 act -2, ssDAF-12 act -1 and hgDAF-12 ag 0.
Screening COc1ccc(N=C(N)NC(=O)OCc2ccccc2)cc1 returned DAX1 inh-1 4, hcDAF-12 act 4, ssDAF-12 act 1 and hgDAF-12 ag 4.
`CN(C(=O)c1cc2c(=O)n3ccccc3nc2n1C)C1CCCCC1` gave DAX1 inh-1 10*, DAX1 inh-2 0, hcDAF-12 act 2, ssDAF-12 act 0, hgDAF-12 ag 9, DAX1 conf 12* and SF1 mutant ctr 6.3*.
For Cc1ccc2nc(-c3ccc(F)cc3)c(Cc3cccc(Cl)c3)n2c1 the results were DAX1 inh-1 9.6*, hcDAF-12 act 3, ssDAF-12 act 0, hgDAF-12 ag 9, DAX1 conf 7.5* and SF1 mutant ctr 4.3*.
Cc1ccc(-c2nc3ccc(C)cn3c2Cc2ccccc2C(F)(F)F)cc1 was read as DAX1 inh-1 5.7*, hcDAF-12 act 3, ssDAF-12 act 0, hgDAF-12 ag 12*, DAX1 conf 5.0* and SF1 mutant ctr 4.1*.
For COc1ccc(OC)c(C(=O)COC(=O)c2cccnc2Cl)c1 the results were DAX1 inh-1 0, DAX1 inh-2 2, hcDAF-12 act 0, ssDAF-12 act -1 and hgDAF-12 ag 3.
For CCSc1nc(-c2ccccc2)c(C#N)c(=O)[nH]1 the results were DAX1 inh-1 1, DAX1 inh-2 -1, hcDAF-12 act -1, ssDAF-12 act -1 and hgDAF-12 ag 0.
For COC(=O)[C@]12C[C@H](CC(=O)NCc3ccc(C)o3)C(=O)N(Cc3cccc4ccccc34)C1=C[C@H](C(C)C)O[C@@H]2C1CC1 the results were DAX1 inh-1 -2, hcDAF-12 act 0, ssDAF-12 act -1 and hgDAF-12 ag 0.
`CCC[C@H]1[C@@H](OC(=O)NCc2ccc(Cl)c(Cl)c2)CC[C@@]23CCCN2C(=O)CCC[C@@H]13` gave hcDAF-12 act -4, ssDAF-12 act -3 and hgDAF-12 ag 2.
Screening COc1ccc(-n2c(COc3ccccc3)nnc2SCC(=O)Nc2ccc3c(c2)OCCO3)cc1 returned DAX1 inh-1 -1, hcDAF-12 act -1, ssDAF-12 act -1 and hgDAF-12 ag -1.
CC1(C)Cc2cccc(OCC(=O)NCCc3ccccc3)c2O1 was read as DAX1 inh-1 5.1*, DAX1 inh-2 1, hcDAF-12 act -1, ssDAF-12 act 0, hgDAF-12 ag -1, DAX1 conf 4.5* and SF1 mutant ctr 3.1*.
Screening CCOc1ccc(NS(=O)(=O)c2ccc(C(=O)NCC(c3ccc(OC)cc3)N3CCCC3)cc2)cc1 (configuration not stated) returned DAX1 inh-1 7.5*, DAX1 inh-2 1, hcDAF-12 act 0, ssDAF-12 act 0, hgDAF-12 ag 0, DAX1 conf 7.0* and SF1 mutant ctr 4.9*.
O=C(Nc1nccs1)c1ccc(N2CCOCC2)c([N+](=O)[O-])c1 was read as DAX1 inh-1 7.0*, DAX1 inh-2 3, hcDAF-12 act 3, ssDAF-12 act 0, hgDAF-12 ag 9, DAX1 conf 8.4* and SF1 mutant ctr 5.4*.
`O=C(NNC(=S)Nc1ccc(Cl)cc1)c1ccccc1` gave DAX1 inh-1 4.5*, DAX1 inh-2 1, hcDAF-12 act 5, ssDAF-12 act 0, hgDAF-12 ag 8, DAX1 conf 7.1* and SF1 mutant ctr 4.2*.
For COc1cccc(OC)c1NC(=O)OC1CCC12CCC(c1ccccc1)CC2 (configuration not stated) the results were hcDAF-12 act -1, ssDAF-12 act -1 and hgDAF-12 ag 4.
